From PubChem BioAssay AID652257 (The Scripps Research Institute Molecular Screening Center, 2013)
About 4,800 (1.3%) of roughly 370,000 compounds were called active. The sample holds actives, similar compounds and a random draw of the others, so the mix is not that of the screen.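 Rule for the calls: active = inhibition above about 21% made by adding two undisclosed values (limit read from the data); inactive = the rest.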

Biological target: Protein arginine N-methyltransferase 1 (Homo sapiens) (UniProt Q99873)
Sequence (Q99873 whole entry, looked up): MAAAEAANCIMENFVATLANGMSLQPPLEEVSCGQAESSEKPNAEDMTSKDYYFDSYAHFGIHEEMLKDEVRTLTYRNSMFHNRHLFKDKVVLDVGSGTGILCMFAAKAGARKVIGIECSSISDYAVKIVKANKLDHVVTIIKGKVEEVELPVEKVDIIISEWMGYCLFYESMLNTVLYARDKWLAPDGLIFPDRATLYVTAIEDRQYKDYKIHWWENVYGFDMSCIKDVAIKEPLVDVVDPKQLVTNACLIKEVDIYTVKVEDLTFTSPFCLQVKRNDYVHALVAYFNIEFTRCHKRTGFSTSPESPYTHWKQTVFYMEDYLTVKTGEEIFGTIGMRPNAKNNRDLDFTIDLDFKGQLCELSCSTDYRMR
Assay: human PRMT1 activity-probe blockers – biochemical, fluorescence polarization, primary screen (AID 652257)
Conditions: recombinant PRMT1, activity-based probe fluorescence polarization; at 2.79 µM; hits give high values

| SMILES | inhibition |
| --- | --- |
| CC(=O)c1ccc(Cc2ncc(C(F)(F)F)cc2Cl)s1 | 1.39% (inactive) |
| Cc1sc(NC(=S)NC(=O)c2cccs2)nc1-c1ccc(CC(C)C)cc1 | -4.11% (inactive) |
| CCOC(=O)c1ccc(N2C(=O)CC(N3CCC(C(=O)OCC)CC3)C2=O)cc1 (centres undefined) | 53.2% (active) |
| CN(C)C(=S)N=c1ssc(=S)n1Cc1ccco1 | 27% (active) |
| COc1cccc(N2C(=O)CC(N3CCc4ccccc4C3)C2=O)c1 (centres undefined) | 4.88% (inactive) |
| O=C(Nc1ccc(F)c([N+](=O)[O-])c1)C1CCCO1 (centres undefined) | -0.52% (inactive) |
| Cc1ccccc1-n1c(SCC(=O)Nc2cccc3ccccc23)nc(O)cc1=O | 27.6% (active) |
| OCCN1CCN(C(=S)c2ccc(-c3ccccc3)cc2)CC1 | 32% (active) |
| Cc1ccc(OCC(=O)c2cc(C)n(Cc3ccco3)c2C)c([N+](=O)[O-])n1 | 1.18% (inactive) |
| COc1cccc(N2CCN(C3CC(=O)N(c4ccc(Cl)cc4)C3=O)CC2)c1 (centres undefined) | 17% (inactive) |
| COCCN1C(=O)C(=O)/C(=C(/O)c2ccc(S(=O)(=O)N3CCCCC3)cc2)C1c1ccc(OC)c(OC)c1 (centres undefined) | -2.03% (inactive) |
| N#Cc1ccccc1OC[C@@H](O)CN1CCC(C(O)(c2ccccc2)c2ccccc2)CC1 | -3.45% (inactive) |
| CCOC(=O)N1CCN(C(=O)C[C@@H]2C(=O)N(CCc3ccc(Cl)cc3)C3=CCCC[C@]32C(=O)OCC)CC1 | 0.68% (inactive) |
| CC(=O)N1CCCN(C2=Nc3ccccc3Sc3ccccc32)CC1 | -2.73% (inactive) |
| O=C(OC12CC3CC(CC(C3)C1)C2)c1ccc(NCc2cc(O)ccc2O)cc1 | 19.5% (inactive) |
| O=C(CN1CCN(c2ccc(O)cc2)CC1)NC1CCCc2ccccc21 (centres undefined) | 26.1% (active) |
| O=C(CC1N=C2c3ccccc3N=C(SCc3ccccc3Cl)N2C1=O)NCc1ccco1 (centres undefined) | 26.2% (active) |
| CC(=O)Nc1ccc(OC[C@@H](O)CN2CCC(C(O)(c3ccccc3)c3ccccc3)CC2)cc1 | -3.02% (inactive) |
| O=C(CSc1nnc(C2CC2)n1Cc1ccccc1)Nc1cccnc1Cl | 4.21% (inactive) |
| c1ccc(Cc2c(-c3ccco3)nc3c4ccccc4ccn23)cc1 | 26.2% (active) |
| Cc1ccc(/C=C(\C#N)C(=O)Nc2cccc3ncccc23)o1 | 24.4% (active) |
| Cc1ccccc1NC(=O)CSC1=NCCN1 | 9.55% (inactive) |
| O=C(Nc1nc(-c2ccco2)c(-c2ccco2)s1)c1ccco1 | 51.8% (active) |

| SMILES | inhibition |
| --- | --- |
| O=C(O)c1ccc(NN=CC2=C(N3CCOCC3)/C(=C/c3ccccc3)CC2)cc1 | 23.8% (active) |
| COc1ccc(NC(=O)C2C3CCC(O3)C2C(=O)O)cc1OC (centres undefined) | 1.91% (inactive) |
| C=CCn1c(N)cc(=O)nc1SCC(=O)Nc1cccc2ccccc12 | -1.49% (inactive) |
| O=C(Nc1ccccc1C(=O)N1CCCCC1)c1ccco1 | -7.4% (inactive) |
| CCc1ccccc1NC(=S)N(CCN1CCCCCC1)Cc1ccco1 | -6.03% (inactive) |
| Nn1c(SCC(=O)N2c3ccccc3Sc3ccccc32)nnc1-c1n[nH]c2c1CCC2 | 5.44% (inactive) |
| Cc1ccc(C(=O)N(Cc2ccccn2)CC2CCCO2)cc1 (centres undefined) | -2.09% (inactive) |
| C=CCn1c(=S)[nH]c2scc(-c3ccco3)c2c1=O | 38.1% (active) |
| COc1ccc(C(C)NC(=S)NC2CCCCC2)cc1OC (centres undefined) | -2.42% (inactive) |
| Cc1ccccc1S(=O)(=O)NC(=O)C1(C)CCN1C(=O)C1(c2ccccc2)CCCC1 (centres undefined) | 0.03% (inactive) |
| C=CCN1C(=O)[C@@H](CC(=O)NCC2CCCCC2)[C@]2(C(=O)OC)CCCCC=C12 | -0.92% (inactive) |
| COC(=O)[C@]12C[C@H](CC(=O)NCCCN3CCCC3=O)C(=O)N(CCc3ccc(OC)c(OC)c3)C1=C[C@H](COCc1ccccc1)O[C@@H]2C | -1.4% (inactive) |
| CCOc1ccc(N(C)Cc2cc(=O)oc3ccc(OC)cc23)cc1 | -2.23% (inactive) |
| COc1cccc(/C=C/C(=O)OCC(=O)N2CCCc3ccccc32)c1 | -0.48% (inactive) |
| CCCNC(=O)C1(C)CCCN(C(=O)c2oc3ccccc3c2C)C1 (centres undefined) | -2.54% (inactive) |
| COc1ccc([N+](=O)[O-])cc1NC(=O)COC(=O)/C=C/c1ccco1 | 5.77% (inactive) |
| Cc1cccc(NC(=O)CSc2nc3c(c(=O)[nH]2)CCCC3)c1C | -0.58% (inactive) |
| Clc1ccc(C2=CSC3=Nc4cccc5cccc(c45)N23)cc1 | 22.6% (active) |
| CC(=O)N1CCN(C(=O)c2cc(-c3ccc(Cl)s3)nc3ccccc23)CC1 | 2.92% (inactive) |
| N#CCC(=O)NC(=O)NCC1CC1 | 1.85% (inactive) |
| CCCCSc1[nH]c(=O)c(C(=O)OCC)cc1C#N | 5.58% (inactive) |
| O=C(NCC1COc2ccccc2O1)c1ccc(NC(=O)c2cc(F)ccc2F)cc1 (centres undefined) | 4.4% (inactive) |
| Oc1c(C(c2cccs2)N2CCN(c3ccc(F)cc3)CC2)sc2ncnn12 (centres undefined) | -2.78% (inactive) |

| SMILES | inhibition |
| --- | --- |
| O=C(CN(c1cc(C(F)(F)F)ccc1Cl)S(=O)(=O)c1ccccc1)NCc1cccnc1 | 0.93% (inactive) |
| O=S(=O)(NCC1OCCc2ccccc21)c1ccccc1 (centres undefined) | 1.74% (inactive) |
| CCOC(=O)[C@]12CCCC3=C1N(CCC3)C(=O)[C@@H](CC(=O)NCc1cccs1)C2 | 1.5% (inactive) |
| CCCC(NC(=O)c1ccccc1)c1nc2ccccc2n1Cc1ccc(C(=O)OC)o1 (centres undefined) | -1.43% (inactive) |
| O=S1(=O)c2c(cccc2N2CCSCC2)Oc2ccccc2CN1Cc1cn(Cc2ccc(F)cc2)nn1 | -0.69% (inactive) |
| CC[C@@H](CCC(=O)N(c1ccccc1)c1ccccc1)C1CC1 | -2.74% (inactive) |
| COC(=O)[C@]12C[C@H](CC(=O)NCc3ccccc3)C(=O)N(Cc3ccccc3)C1=C[C@H](COCc1ccccc1)O[C@@H]2C | 1.65% (inactive) |
| COc1ccc(NC(=O)CN(C)C(=O)c2cc(C)oc2C)cc1 | -0.84% (inactive) |
| O=C(NCc1ccc(Cl)cc1)C1CCCN(c2nc3ccccc3o2)C1 (centres undefined) | 4.6% (inactive) |
| CC[C@]1(O)C[C@@H]2CN(CCc3c([nH]c4ccccc34)[C@@](C(=O)OC)(c3cc4c(cc3OC)N(C)[C@H]3[C@@](O)(C(=O)OC)[C@H](OC(C)=O)[C@]5(CC)C=CCN6CC[C@]43[C@@H]65)C2)C1 | 4.62% (inactive) |
| CCCC(C(=O)NCc1ccco1)N(C(=O)CNS(=O)(=O)c1ccccc1)C1CCCC1 (centres undefined) | -1.78% (inactive) |
| COc1ccc(N(C)C(=O)C2CCN(S(=O)(=O)c3cccc4nsnc34)CC2)cc1 | -1.3% (inactive) |
| Cc1cc(NC(=O)c2ccccc2C)no1 | -1.67% (inactive) |
| C=C(C)CNC(=S)/N=c1\scc(C)n1CC | 2.72% (inactive) |
| O=S(=O)(c1ccc2c(c1)OCCCO2)N1CCN(S(=O)(=O)c2c(F)cccc2F)CC1 | -4.09% (inactive) |
| Oc1ccc(/C=C/c2c(F)cccc2F)c2cccnc12 | -1.47% (inactive) |
| O=C(Oc1ccccc1Cl)c1ccc(N2CCOCC2)c([N+](=O)[O-])c1 | -1.29% (inactive) |
| CCC(=C/c1sc2ccc3ccccc3c2[n+]1C)/C=C1\Sc2ccc3ccccc3c2N1C | 75.6% (active) |
| Cc1ccc(SC(C)C(=O)NCc2ccc(F)cc2)cc1 (centres undefined) | -5.15% (inactive) |
| Cc1nc2sc(C(c3ccco3)N3CCC4(CC3)OCCO4)c(O)n2n1 (centres undefined) | 8.34% (inactive) |
| Cc1ccc(NC(=S)NNC(=O)CSc2nnc(SCc3ccccc3Cl)s2)cc1 | -4.6% (inactive) |
| O=C(NCCCc1ccccc1)[C@H](Cc1ccccc1)NC1(C(=O)NCCc2c[nH]c3ccccc23)CCC1 | 4.62% (inactive) |
| CCN(C(=O)[C@@H](C1CC1)[C@@H](O)c1ccc2ccccc2c1)c1ccccc1 | -0.98% (inactive) |

| SMILES | inhibition |
| --- | --- |
| O=C(Nc1ccc(Br)cc1)OCCN1C(=O)CCC12CCC(c1ccccc1)CC2 (centres undefined) | -1.94% (inactive) |
| CCCCCN(C(=O)NC(=O)Nc1ccccc1OC)S(C)(=O)=O | 5.33% (inactive) |
| O=C1CC[C@@H](COc2ccc3[nH]cc(-c4ccccc4)c3c2-c2ccccc2)N1 | -0.73% (inactive) |
| CC(C)[C@@H](C)/C=C/[C@@H](C)[C@H]1CC[C@@H]2[C@]1(C)CCC1[C@]23C=C[C@]2(C[C@@H](O)CC[C@]12C)N(c1ccc([N+](=O)[O-])cn1)O3 (some centres undefined) | 1.5% (inactive) |
| COc1ccc(C2CC(c3cccs3)=Nc3ccccc3S2)cc1OC (centres undefined) | 63.7% (active) |
| Cc1cc(C)c(/C=C2\C(=O)Nc3ccccc32)[nH]1 | 64.8% (active) |
| O=C(COC(=O)Cn1cnc2ccccc2c1=O)NCC12CC3CC(CC(C3)C1)C2 | -1.36% (inactive) |
| CN(C)C(=O)CCc1ccc2c3c([nH]c2c1)[C@]1(CCc2ccccc2)[C@@H](C(=O)N2CCCCC2)C[C@H](CC(=O)NCCC2=CCCCC2)C(=O)N1CC3 | -1.05% (inactive) |
| CC(=O)N(c1ccc2oc(=O)sc2c1)S(=O)(=O)c1ccc(C)cc1 | 86% (active) |
| COc1ccc2c(c1)CN1CN(CCc3ccccc3)S(=O)(=O)CC21 (centres undefined) | -7.45% (inactive) |
| C[C@@H](NC(=O)OC(C)(C)C)c1nnc(S(=O)(=O)Cc2ccccc2)o1 | 21.3% (active) |
| Cc1cc(NS(=O)(=O)c2ccc(NC(=O)CSc3nnc(-c4ccc(C(C)(C)C)cc4)n3Cc3ccco3)cc2)nc(C)n1 | 3.17% (inactive) |
| O=C(OCC(O)C(O)COC(=O)c1ccccc1)c1ccccc1 (centres undefined) | 1.36% (inactive) |
| c1ccc2c(C[n+]3csc4ccccc43)cccc2c1 | 31.2% (active) |
| CCCCCCN1CCS(=O)(=O)N(Cc2ccc(C(F)(F)F)cc2)C(C(=O)OC)C1 (centres undefined) | 0.07% (inactive) |
| O=C(O)C1CCN(S(=O)(=O)N2CCOCC2)CC1 | 0.67% (inactive) |
| Cc1ccc(C(=O)CSc2nc3ccccc3c(=O)n2N)o1 | 6.79% (inactive) |
| CCCC[C@H](C(=O)N(CC)c1ccccc1)[C@@H](O)c1ccc2ccccc2c1 | 1.04% (inactive) |
| O=C(Nc1cc(Cl)cc(Cl)c1)OCCN1CCCC12CCC(c1ccccc1)CC2 (centres undefined) | -4.6% (inactive) |
| CC(C(=O)Nc1ccc(O)c(C(=O)O)c1)N1C(=O)/C(=C/c2cccs2)SC1=S (centres undefined) | 26.4% (active) |
